TrxR1 substrate: rat thioredoxin reductase 1 substrate activity. 390,000 compounds, 0.01% hits. Potency, µM (top dose mostly 114 µM), without a hit: top-dose activity change, negative = substrate turnover. purified TrxR1 substrate turnover, NADPH consumption readout. O89049; further: potency means the concentration at half of the fitted maximal effect; nearly all actives have a fitted effect of over 50% in size
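Rat TrxR1, dispensed at 90 nM, was prereduced with 400 uM NADPH (final) for 5 min at ~22 deg C, then incubated with compound 15 min before 400 uM selenite. A first-read NADPH fluorescence drop versus no-compound background flagged substrates.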
FBPA coupling cs: inhibits coupling enzyme system, counter-screen for aldolase hits; coupling enzyme system counterscreen, AmpLite Red fluorescence; activity change, negative = inhibition, % at 58.2 µM, hits read low; 290,000 compounds, 0.67% hits; AID 2472; in the data active means activity change below about -30%
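Counterscreen of the coupled detection system alone, without aldolase: glyceraldehyde-3-phosphate coupling enzymes plus AmpLite Red readout. Compounds at 57.5 uM final, 10 min RT preincubation, 20 min RT reaction, fluorescence 525/598 nm.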
rTrxR1 inhibitor: inhibitors of rat thioredoxin reductase 1 | O89049 | recombinant rTrxR1, NADPH fluorescence consumption, selenite substrate | Potency, µM (highest dose often 114 µM), for inactives: at the top dose activity change, negative = inhibition, hits mostly inhibitors | 390,000 compounds, 1% hits; further: potency means the concentration at half of the fitted maximal effect; nearly all actives have a fitted effect of over 65% in size
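Rat TrxR1 (90 nM in the dispensed reagent) was pre-reduced with 400 uM NADPH for 5 min at room temperature, then incubated with compound for 15 min. After 400 uM selenite was added, NADPH fluorescence (Ex 340/Em 450 nm) was followed for 8 min.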
GALK inh: blocks human galactokinase activity | Purified GALK, Kinase-Glo residual ATP luminescence | Potency, µM (titrated, usually from 57.5 µM), without a hit: top-dose activity change, negative = inhibition, hits mostly inhibitors | 270,000 compounds, 0.007% hits; further: potency means the concentration at half of the fitted maximal effect
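GALK at 5 nM final was combined with compound, 35 uM ATP and 100 uM galactose in HEPES pH8.0 with MgCl2 and DTT. The reaction ran one hour at room temperature before luminescent ATP detection.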
RORgamma inh: ROR gamma (mouse) transcription inhibition; P51450; Drosophila S2 Gal4-RORgamma UAS-luciferase reporter, 20 h; Potency, µM (series often up to 53.6 µM), inactives show at the highest dose activity change, negative = inhibition, most hits filed as inhibitors; 310,000 compounds, 5.4% hits; further: potency means the concentration at half of the fitted maximal effect; nearly all actives have a fitted effect of over 60% in size
Target sequence (P51450 whole entry, looked up, the tested form may be a part): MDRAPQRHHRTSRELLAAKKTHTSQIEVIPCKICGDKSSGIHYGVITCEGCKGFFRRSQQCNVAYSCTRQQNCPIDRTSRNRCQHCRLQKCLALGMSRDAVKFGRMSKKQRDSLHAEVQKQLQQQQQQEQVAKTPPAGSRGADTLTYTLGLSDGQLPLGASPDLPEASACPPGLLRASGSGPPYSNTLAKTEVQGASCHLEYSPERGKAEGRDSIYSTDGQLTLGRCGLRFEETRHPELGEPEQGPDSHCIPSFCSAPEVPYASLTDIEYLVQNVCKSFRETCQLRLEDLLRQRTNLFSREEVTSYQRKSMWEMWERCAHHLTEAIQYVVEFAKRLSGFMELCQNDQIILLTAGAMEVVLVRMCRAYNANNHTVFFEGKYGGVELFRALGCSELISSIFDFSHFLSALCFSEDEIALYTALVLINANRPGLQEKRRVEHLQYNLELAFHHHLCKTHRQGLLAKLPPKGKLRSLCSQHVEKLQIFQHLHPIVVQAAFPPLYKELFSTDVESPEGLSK
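ROR gamma transcriptional activity was tracked as Gal4-UAS luciferase output in stably transfected Drosophila Schneider cells, with compound added 1 hr before 700 uM copper sulfate induction and a 20 hr ambient-temperature incubation.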
VP16 counter: Gal4-VP16 reporter inhibition counter-screen; Potency, µM (top dose mostly 53.6 µM), for inactives: top-dose activity, negative = inhibition, most hits filed as inhibitors; AID 2546; 310,000 compounds, 3.5% hits; Drosophila S2 Gal4-VP16 UAS-luciferase, luminescence, 20 h;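 further: Gal4-VP16 expression switched on by copper sulfate through the metallothionein promoter; potency means the concentration at half of the fitted maximal effect; nearly all actives have a fitted effect of over 50% in size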
* marks the source's active call; other numbers are inactive results; ? = inconclusive; nt = no result shown; [ ] = dose if it differs, or a comment. Rows were chosen to be rich in hits. Some 5.9% of all compounds tested hit in one or more screens of this group. Unless noted, the call rests on the fitted dose curve; in most records, active means well fitted curve in the direction sought with a large enough effect; inconclusive means small, poorly fitted or top-dose-only effect, or another doubt; inactive means no such curve, though single readings can be large; an effect the other way counts as inactive or inconclusive. On the % scale 0 is the no-effect control and ±100 the full control effect.

SMILES	TrxR1 substrate	FBPA coupling cs	rTrxR1 inhibitor	GALK inh	RORgamma inh	VP16 counter
CCNS(=O)(=O)c1ccc(C(=O)OCC(=O)N2CCCc3ccccc32)cc1	5.1%	nt	17.2%	nt	nt	nt
CCN1CCN(Cc2ccc(NC(=O)c3ccc(C)c(NC(=O)C(=O)c4c[nH]c5ccccc45)c3)cc2C(F)(F)F)CC1	-7.8%	-2.0	-3.5%	4.2%	12.6µM*	?
CC[C@@]1(c2ccccc2C)C(=O)N(C(=O)OC)N1C(=O)OC	5.6%	1.1	5.62µM*	nt	?	-17.7%
COc1ccc(CCNC(=O)c2ccc3nc(N4CCCCC4)sc3c2)cc1OC	-3.6%	0.8	7.0%	nt	2.24µM*	?
CCN(CC)C(=O)CSc1nnc2sc3ccccc3n12	10.6%[57.1 µM]	-0.4	-4.7%[57.1 µM]	7.2%	13.1%	8.9%
COc1cccc(C(=O)/C=C/Nc2ccc(S(=O)(=O)Nc3cccc(C(C)=O)c3)cc2)c1	-4.4%	0.1	-10.0%	-2.1%	15.4%	10µM*
O=C1CN(/N=C\c2ccc([N+](=O)[O-])o2)C(=O)N1	nt	0.5	nt	nt	-21.7%[16.9 µM]	2.1%[17 µM]
N#Cc1c(NC(=O)c2ccc(Cn3cc(Br)cn3)o2)sc2c1CCCCCC2	14.6%	2.0	3.0%	0.5%	5.62µM*	-10.3%[0.365 µM]
Cc1ccc(OCC(=O)N2CCN(C(=O)c3cccc(F)c3)CC2)cc1	1.7%	-0.3	6.2%	3.2%	5.7%	5.6%
C/C(=N\NC(=O)c1cccs1)c1ccc(C(=O)O)s1	-15.5%	1.3	-11.0%	3.9%	16.5%	2.3%
CCOc1ccc(OCCC(=O)OCC(=O)N2CCN(S(=O)(=O)c3ccc(Cl)cc3)CC2)cc1	4.1%	-0.4	?	3.6%	11.2µM*	17.8µM*
C=CCNC(=S)NNC(=O)C(CCC(C)C)CC(C)(C)O (stereo not drawn)	2.0%	-1.4	-4.8%	-0.5%	14.1µM*	?
COCCCNc1nc2c([nH]1)c(=O)[nH]c(=O)n2C	2.7%[57.1 µM]	1.1	7.6%	10.0%	13.1%	5.2%
O=C1c2sc3nc4ccccc4n3c2C(=O)N1c1ccccc1Cl	-6.3%	-0.4	3.98µM*	-4.6%	2.1%	-4.6%
CCCC[n+]1ccn(C2=C([O-])c3ccccc3C(=O)/C2=N\S(=O)(=O)c2ccccc2)c1	-10.7%	nt	-0.1%	-0.1%	?	?
O=C1C(C2=NC(c3ccccn3)C3C(=O)N(c4ccc(OC(F)(F)F)cc4)C(=O)C23)=C(O)c2ccccc21 (stereo not drawn)	7.7%[57.1 µM]	-2.2	19.5%	0.5%	4.2%	0.1%
Cc1ccc(C(=O)c2c3ccc([N+](=O)[O-])cc3[n+]([O-])n2CCCN)cc1	2.3%	nt	56.2µM*	nt	nt	nt
O=C(Nc1ccc(S(=O)(=O)N2CCCCC2)cc1)c1cccnc1Cl	-0.3%[57.1 µM]	nt	-13.3%[57.1 µM]	nt	nt	nt
O=C(c1ccc(Br)s1)N1CCc2ccccc2C1	-3.6%	nt	1.5%	4.5%	26.2%	29.8%
c1ccc(CC[n+]2ccncc2)cc1	-0.7%	nt	-23.7%	nt	nt	nt
COc1cc2[nH]c(=S)n(Cc3ccc(C)cc3)c(=O)c2cc1OC	-8.1%	1.5	-9.0%	-2.3%	1.78µM*	3.16µM*
Oc1ccc2ccccc2c1C1Nc2cccc3cccc(c23)N1	-10.8%	-9.7	-24.1%	-1.7%	?	?
CC1CCCN(S(=O)(=O)c2ccc(C(=O)Nc3nnc(C4=COCCO4)o3)cc2)C1 (stereo not drawn)	nt	1.2	nt	4.5%	0.794µM*	1.12µM*
COc1ccccc1NC(=O)c1ccc2nc(C)sc2c1	1.8%	-4.3	20.4%	-0.4%	-2.5%	-15.2%
O=C(NC1CCCCC1)C(c1ccc2ncccc2c1)N(Cc1ccccc1)C(=O)c1cccs1 (stereo not drawn)	9.9%	0.1	23.6%	1.1%	-5.7%	-3.7%
O=C(CCc1ccccc1)NNC(=S)NCc1ccc(Cl)cc1	-2.3%	0.8	6.5%	2.0%	1.12µM*	?
C/C(=N\NC(N)=S)c1cc(-c2ccccc2)c(-c2ccccc2)s1	3.1%	-0.2	-3.6%	-4.6%	0.447µM*	1.41µM*
O=C1C(Cc2c[nH]c3ccccc23)NC(=S)N1C1CCCCC1 (stereo not drawn)	-10.9%	-1.6	30.7%[57.1 µM]	4.4%	20µM*	?

Assay outcomes as filed in PubChem BioAssay.
